Activity calls are given as the source filed them. The calls were made as follows: active = hit-call score of the fitted dose curve at least 0.9, where 1 is the maximum; inactive = score below 0.9.
Legend:
Conditions in all cases: mRNA level, 48 h; actives raise or lower the signal
[1] = read-out: Insulin-like growth factor-binding protein 1 (IGFBP1), IGFBP1 (gene 3484); test: LTEA_HepaRG_IGFBP1: Life Technologies and Expression Analysis (LTEA) Assay for Insulin-like growth factor-binding protein 1 (IGFBP1) using HepaRG (AID 2283508)
Summary of the method: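 Differentiated human HepaRG cells in serum-free induction medium were exposed in duplicate for 48 h to eight concentrations, top 100 uM with half-log dilutions, in 0.5% DMSO. Transcript levels came from qRT-PCR normalised to ACTB, GAPDH and POLR2A, fitted bidirectionally against DMSO.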

[2] = read-out: Interleukin 6 (IL6), IL6 (gene 3569); test: LTEA_HepaRG_IL6: Life Technologies and Expression Analysis (LTEA) Assay for Interleukin 6 (IL6) using HepaRG (AID 2283509)
Summary of the method: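 Changes in IL6 mRNA, up or down relative to 0.5% DMSO controls, were derived from concentration-response curves in human HepaRG cells treated for 48 h at up to 100 uM, with ACTB, GAPDH and POLR2A as normalizers.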

[3] = read-out: Interleukin 6 Receptor (IL6R), IL6R (gene 3570); test: LTEA_HepaRG_IL6R: Life Technologies and Expression Analysis (LTEA) Assay for Interleukin 6 Receptor (IL6R) using HepaRG (AID 2283510);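 as to AC50: TaqMan qRT-PCR signal normalized to ACTB GAPDH and POLR2A housekeeping genes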
Summary of the method: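 In this HepaRG screen, test chemicals act on cells for 48 h at up to 100 uM (eight half-log points, duplicate wells). IL6R expression is quantified by qRT-PCR after normalization to ACTB, GAPDH and POLR2A, with DMSO as baseline.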

[4] = read-out: Potassium channel subfamily K member 1 (KCNK1), KCNK1 (gene 3775); test: LTEA_HepaRG_KCNK1: Life Technologies and Expression Analysis (LTEA) Assay for Potassium channel subfamily K member 1 (KCNK1) using HepaRG (AID 2283511)
Summary of the method: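 Human HepaRG cultures receive test chemicals for 48 h in 0.5% DMSO, top concentration 100 uM with half-log dilutions. Induction or suppression of KCNK1 mRNA relative to DMSO is derived by bidirectional fitting of qRT-PCR data.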

[5] = read-out: Keratin 19 (KRT19), KRT19 (gene 3880); test: LTEA_HepaRG_KRT19: Life Technologies and Expression Analysis (LTEA) Assay for Keratin 19 (KRT19) using HepaRG (AID 2283512)
Summary of the method: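 Differentiated human HepaRG cells, plated 48 h, were exposed in duplicate for 48 h in serum-free induction medium to eight half-log concentrations up to 100 uM in 0.5% DMSO. KRT19 mRNA was quantified by qRT-PCR, normalized to ACTB, GAPDH and POLR2A, and fitted bidirectionally versus DMSO.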

[6] = read-out: JUN Transcription Factor, JUN (gene 3725); test: LTEA_HepaRG_JUN: Life Technologies and Expression Analysis (LTEA) Assay for JUN Transcription Factor using HepaRG (AID 2283513)
Summary of the method: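 Gene-expression endpoint: JUN mRNA (qRT-PCR, normalized to three reference genes) in HepaRG cultures treated 48 h with chemicals, duplicate wells, 100 uM maximum with half-log dilutions; bidirectional fitting relative to 0.5% DMSO.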

[7] = read-out: Lipase C (LIPC), LIPC (gene 3990); test: LTEA_HepaRG_LIPC: Life Technologies and Expression Analysis (LTEA) Assay for Lipase C (LIPC) using HepaRG (AID 2283514)
Summary of the method: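 In this multiplexed gene-expression screen, human HepaRG cultures received test chemicals for 48 h across eight concentrations with 100 uM highest, in duplicate. Values reflect LIPC mRNA induction or suppression versus DMSO vehicle, from normalized qRT-PCR.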

[8] = read-out: Lipoprotein lipase (LPL), LPL (gene 4023); test: LTEA_HepaRG_LPL: Life Technologies and Expression Analysis (LTEA) Assay for Lipoprotein lipase (LPL) using HepaRG (AID 2283515)
Summary of the method: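 Concentration-response testing used half-log steps from 100 uM in 0.5% DMSO on human HepaRG cells, 48 h, duplicate wells. Phenobarbital 1 mM served as induction control; LPL mRNA was normalized to ACTB, GAPDH, POLR2A.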

[9] = read-out: MicroRNA 122 (MIR122), gene 406906; test: LTEA_HepaRG_MIR122: Life Technologies and Expression Analysis (LTEA) Assay for MicroRNA 122 (MIR122) using HepaRG (AID 2283516); also: the transcript read is the microRNA miR-122
Summary of the method: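 Changes in transcript abundance, up or down relative to 0.5% DMSO vehicle, were scored after 48 h chemical treatment of HepaRG cells (maximum 100 uM). Quantification used TaqMan qRT-PCR normalized to housekeeping genes.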

[10] = read-out: matrix metalloproteinase-10 (MMP10), MMP10 (gene 4319); test: LTEA_HepaRG_MMP10: Life Technologies and Expression Analysis (LTEA) Assay for matrix metalloproteinase-10 (MMP10) using HepaRG (AID 2283517)
Summary of the method: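 In differentiated HepaRG cultures kept in 0.5% DMSO, test chemicals act for 48 h over an eight-point range with a top dose of 100 uM. Expression is then quantified by TaqMan RT-PCR against ACTB, GAPDH and POLR2A.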

MYC, MYC (gene 4609) = test: LTEA_HepaRG_MYC: Life Technologies and Expression Analysis (LTEA) Assay for MYC using HepaRG (AID 2283518)
Summary of the method: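 Differentiated human HepaRG cells, plated 48 h then switched to serum-free induction medium, were exposed in duplicate for 48 h to 8-point half-log series up to 100 uM in 0.5% DMSO. MYC mRNA measured by qRT-PCR, normalized to ACTB/GAPDH/POLR2A.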

[11] = read-out: matrix metalloproteinase-3 (MMP3), MMP3 (gene 4314); test: LTEA_HepaRG_MMP3: Life Technologies and Expression Analysis (LTEA) Assay for matrix metalloproteinase-3 (MMP3) using HepaRG (AID 2283519)
Summary of the method: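 Human liver HepaRG cultures received chemicals (top concentration 100 uM, 0.5% DMSO) for 48 h in duplicate. MMP3 mRNA induction or loss was then assessed via TaqMan qRT-PCR with housekeeping-gene normalisation.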

[12] = read-out: Nuclear factor NF-kappa-B p105 subunit (Homo sapiens) (UniProt P19838); test: LTEA_HepaRG_NFKB1: Life Technologies and Expression Analysis (LTEA) Assay for Nuclear Factor Kappa B Subunit 1 (NFKB1) using HepaRG (AID 2283521)
Summary of the method: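 Differentiated human HepaRG cells in serum-free induction medium with 0.5% DMSO were exposed for 48 h to eight half-log concentrations, top 100 uM, in duplicate. NFKB1 mRNA measured by Fluidigm TaqMan qRT-PCR, normalised to ACTB, GAPDH and POLR2A; bidirectional fit versus DMSO.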

[13] = read-out: Protein phosphatase 2A (PPP2R4), PTPA (gene 5524); test: LTEA_HepaRG_PPP2R4: Life Technologies and Expression Analysis (LTEA) Assay for Protein phosphatase 2A (PPP2R4) using HepaRG (AID 2283522)
Summary of the method: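 Using HepaRG cultures maintained in 0.5% DMSO, chemicals are tested 48 h at up to 100 uM in duplicate. Induction or suppression of PPP2R4 mRNA, measured by qRT-PCR, is fitted bidirectionally against the vehicle baseline.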

[14] = read-out: Phosphatase and tensin (PTEN), PTEN (gene 5728); test: LTEA_HepaRG_PTEN: Life Technologies and Expression Analysis (LTEA) Assay for Phosphatase and tensin (PTEN) using HepaRG (AID 2283523)
Summary of the method: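 Expression of PTEN is quantified in the human liver line HepaRG following two days of dosing (top concentration 100 uM, half-log dilutions, 0.5% DMSO). Values derive from bidirectional curve fitting relative to DMSO controls.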

[15] = read-out: solute carrier (SLC22A1), SLC22A1 (gene 6580); test: LTEA_HepaRG_SLC22A1: Life Technologies and Expression Analysis (LTEA) Assay for solute carrier (SLC22A1) using HepaRG (AID 2283524);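 as to AC50: TaqMan qRT-PCR normalized to ACTB GAPDH and POLR2A housekeeping genes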
Summary of the method: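 Transcript induction or suppression of SLC22A1 in human HepaRG cultures is scored after 48 h chemical treatment, with DMSO (0.5%) as baseline for bidirectional fitting. Concentrations span eight half-log points topping at 100 uM.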

[16] = read-out: Pyruvate Dehydrogenase Kinase 4 (PDK4), PDK4 (gene 5166); test: LTEA_HepaRG_PDK4: Life Technologies and Expression Analysis (LTEA) Assay for Pyruvate Dehydrogenase Kinase 4 (PDK4) using HepaRG (AID 2283525)
Summary of the method: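 Eight-point, half-log concentration series (max 100 uM, 0.5% DMSO) applied to differentiated HepaRG cells for 48 h in duplicate. Endpoint: PDK4 mRNA induction or repression by qRT-PCR against DMSO baseline.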

[17] = read-out: NAD(P)H dehydrogenase [quinone] 1 (NQO1), NQO1 (gene 1728); test: LTEA_HepaRG_NQO1: Life Technologies and Expression Analysis (LTEA) Assay for NAD(P)H dehydrogenase [quinone] 1 (NQO1) using HepaRG (AID 2283526)
Summary of the method: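 In this assay, gene expression is read by qRT-PCR after 48 h exposure of HepaRG cells to eight concentrations (max 100 uM, half-log) in 0.5% DMSO. Each chemical runs in duplicate, and activity is scored relative to vehicle.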

[18] = read-out: Paternally Expressed 10 (PEG10), PEG10 (gene 23089); test: LTEA_HepaRG_PEG10: Life Technologies and Expression Analysis (LTEA) Assay for Paternally Expressed 10 (PEG10) using HepaRG (AID 2283520);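 as to AC50: PEG10 transcript by qRT-PCR normalised to ACTB GAPDH and POLR2A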
Summary of the method: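 After 48 h exposure of differentiated HepaRG cells (0.5% DMSO vehicle, eight concentrations up to 100 uM, duplicates), PEG10 mRNA was measured by TaqMan qRT-PCR. Values were normalised to endogenous control genes and analysed bidirectionally against vehicle.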

[19] = read-out: Intercellular Adhesion Molecule 1 (ICAM1), ICAM1 (gene 3383); test: LTEA_HepaRG_ICAM1: Life Technologies and Expression Analysis (LTEA) Assay for Intercellular Adhesion Molecule 1 (ICAM1) using HepaRG (AID 2283507)
Summary of the method: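 Differentiated HepaRG cells in serum-free induction medium were exposed in duplicate for 48 h to eight half-log concentrations up to 100 uM in 0.5% DMSO. Transcript levels were measured by qRT-PCR normalized to ACTB, GAPDH and POLR2A; bidirectional fits relative to DMSO.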

Measured: AC50

Chain of Nuclear factor NF-kappa-B p105 subunit (Homo sapiens) (P19838 whole entry, looked up): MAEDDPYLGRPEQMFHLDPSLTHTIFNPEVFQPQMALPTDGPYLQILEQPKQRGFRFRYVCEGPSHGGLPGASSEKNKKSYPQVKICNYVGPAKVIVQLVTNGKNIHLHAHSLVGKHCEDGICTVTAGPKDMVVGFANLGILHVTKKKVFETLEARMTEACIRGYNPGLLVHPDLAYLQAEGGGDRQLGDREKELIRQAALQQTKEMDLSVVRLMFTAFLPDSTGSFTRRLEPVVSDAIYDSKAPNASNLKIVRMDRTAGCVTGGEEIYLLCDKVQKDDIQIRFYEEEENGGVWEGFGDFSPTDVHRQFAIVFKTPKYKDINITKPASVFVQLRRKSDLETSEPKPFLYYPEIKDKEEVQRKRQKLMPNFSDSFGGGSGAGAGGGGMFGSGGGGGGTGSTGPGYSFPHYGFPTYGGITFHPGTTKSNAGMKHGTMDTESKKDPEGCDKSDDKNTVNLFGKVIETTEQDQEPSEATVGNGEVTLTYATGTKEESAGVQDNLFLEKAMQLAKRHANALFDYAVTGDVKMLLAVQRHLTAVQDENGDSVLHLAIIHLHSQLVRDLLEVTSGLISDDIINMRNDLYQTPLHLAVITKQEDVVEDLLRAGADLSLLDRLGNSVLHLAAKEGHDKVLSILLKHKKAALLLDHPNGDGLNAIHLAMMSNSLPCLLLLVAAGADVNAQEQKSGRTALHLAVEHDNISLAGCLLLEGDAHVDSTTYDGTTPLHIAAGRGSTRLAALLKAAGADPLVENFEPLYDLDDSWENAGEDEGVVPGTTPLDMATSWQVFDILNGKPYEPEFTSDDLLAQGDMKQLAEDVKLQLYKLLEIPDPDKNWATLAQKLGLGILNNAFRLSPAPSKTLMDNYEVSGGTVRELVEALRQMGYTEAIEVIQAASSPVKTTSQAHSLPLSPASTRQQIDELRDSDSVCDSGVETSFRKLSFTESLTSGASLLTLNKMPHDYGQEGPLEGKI

Clc1ccc(C(c2ccccc2Cl)C(Cl)(Cl)Cl)cc1 (stereo not given)
active: [5] 20.4 µM | [7] 84.4 µM | [8] 89.7 µM
inactive: [1] | [2] | [3] | [4] | [6] | [9] | [10] | MYC, MYC (gene 4609) | [11] | [12] | [13] | [14] | [15] | [16] | [17]

CO/C=C(/C(=O)OC)c1ccccc1COc1cccc(C(F)(F)F)n1
inactive: [3] | [12] | [13] | [14] | [16] | [17]
active: [1] 8.19 µM | [2] 9.02 µM | [4] 27.8 µM | [5] 12.4 µM | [6] 50 µM | [7] 22.6 µM | [8] 9.42 µM | [9] 6.86 µM | [10] 12.6 µM | MYC, MYC (gene 4609) 9.71 µM | [11] 23.9 µM | [15] 5.3 µM

C=CC(N)=O
inactive: [1] | [2] | [3] | [4] | [5] | [6] | [7] | [8] | [9] | [10] | MYC, MYC (gene 4609) | [18] | [12] | [13] | [14] | [15] | [16] | [17]

CC1=C2C[C@H]3[C@@H](CC=C4C[C@@H](O)CC[C@@]43C)[C@@H]2CC[C@]12O[C@@H]1C[C@H](C)CN[C@H]1[C@H]2C
inactive: [19] | [1] | [2] | [3] | [4] | [6] | [7] | [8] | [9] | [10] | MYC, MYC (gene 4609) | [18] | [13] | [14] | [15] | [16] | [17]

CCOP(=S)(OCC)SCSC(C)(C)C
inactive: [19] | [1] | [2] | [3] | [4] | [6] | [7] | [8] | [9] | [10] | MYC, MYC (gene 4609) | [11] | [13] | [14] | [15] | [17]
active: [18] 50 µM | [16] 18 µM

COS(=O)(=O)OC
inactive: [19] | [1] | [2] | [3] | [4] | [6] | [7] | [8] | [9] | [10] | MYC, MYC (gene 4609) | [18] | [12] | [13] | [14] | [15] | [16] | [17]

NS(=O)(=O)C(F)(F)C(F)(F)C(F)(F)C(F)(F)C(F)(F)C(F)(F)C(F)(F)C(F)(F)F
inactive: [19] | [4] | [16]
active: [1] 21.6 µM | [2] 38.9 µM | [3] 30.2 µM | [6] 37.2 µM | [7] 15.8 µM | [8] 70.8 µM | [9] 12.4 µM | [10] 33.9 µM | MYC, MYC (gene 4609) 26.8 µM | [18] 5.02 µM | [12] 2.4 µM | [13] 24.4 µM | [14] 26.2 µM | [15] 9.51 µM | [17] 12.8 µM
